Records with an inconclusive call do not appear. Calls of active or inactive are those of the source. Unless noted, the call rests on the fitted dose curve; in most records, active means well fitted curve in the direction sought with a large enough effect in the repeat runs; inconclusive means weak or mixed curves; inactive means no such curve, though single readings can be large; an effect the other way counts as inactive or inconclusive.
What was measured:
[1] = qHTS assay to identify small molecule agonists of the RXR signaling pathway - cell viability counter screen (AID 1159529); further: nearly all actives have a fitted effect of over 50% in size; further: potency means the concentration at half of the fitted maximal effect
In short: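 RXR-alpha-UAS-bla HEK 293T cells in medium with 2% charcoal-stripped FBS were preincubated 5 hr, then exposed to compounds for 16 hr at 37 C. Viability was read as CellTiter-Glo luminescence after 30 min at room temperature.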

[2] = qHTS assay to identify small molecule antagonists of the retinoid acid receptor (RAR) signaling pathway - cell viability counter screen (AID 1159551); further: nearly all actives have a fitted effect of over 35% in size
In short: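 Following overnight attachment, C3RL4 reporter cells received DMSO-dissolved compounds and then retinol (1 uM final). Six hours later at 37 C, ATP content was measured by CellTiter-Glo luminescence.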

[3] = qHTS assay to identify small molecule antagonists of the estrogen related receptor (ERR) signaling pathway from Tox21 library - cell viability counter screen (AID 1224834); further: nearly all actives have a fitted effect of over 30% in size; further: potency means the concentration at half of the fitted maximal effect
In short: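 Viability readout (CellTiter-Fluor fluorescence, 30 min at 37 C) multiplexed with the ERR assay; cells treated 17.5 h at 37 C with compounds delivered in DMSO.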

[4] = target: Luciferin 4-monooxygenase (Photinus pyralis) (UniProt P08659); test: qHTS assay to identify small molecule inhibitors of firefly luciferase (AID 1224835); further: nearly all actives have a fitted effect of over 25% in size; further: potency means the concentration at half of the fitted maximal effect
In short: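 Inhibition of purified Photinus luciferase is measured by luminescence. Substrate levels (D-luciferin, ATP) sit at their KM values. Each compound is tested in a concentration series.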

[5] = qHTS assay to identify small molecule agonists of the constitutive androstane receptor (CAR) signaling pathway - cell viability counter screen (AID 1224836); further: nearly all actives have a fitted effect of over 45% in size; further: potency means the concentration at half of the fitted maximal effect
In short: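 HepG2 cells stably carrying hCAR and a CYP2B6-2.2kb reporter were plated 4 h, then given compounds at 15 concentrations plus PK11195 (final 0.75 uM). After 23 h at 37 C, viability was read by CellTiter-Fluor fluorescence.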

[6] = qHTS assay to identify small molecule antagonists of the constitutive androstane receptor (CAR) signaling pathway - cell viability counter screen (AID 1224837); further: nearly all actives have a fitted effect of over 45% in size; further: potency means the concentration at half of the fitted maximal effect
In short: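 Fluorescence from CellTiter-Fluor served as the viability signal. Human hepatoma HepG2 cells stably bearing hCAR and CYP2B6-2.2kb received compound plus CITCO (50 nM final) for 23 hr.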

[7] = qHTS assay to identify small molecule antagonists of the estrogen related receptor signaling pathway with the pleiotropic PPARgamma coactivator (PGC) from Tox21 10K library - cell viability counter screen (AID 1224840; active means well fitted cell-killing curve with a large enough effect in the repeat runs, not every such curve was filed as active; further: nearly all actives have a fitted effect of over 40% in size; further: potency means the concentration at half of the fitted maximal effect)
In short: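 Compounds in DMSO, alongside positive and negative controls, were pinned onto PGC/ERR cells (2,000 per well). Exposure lasted 17.5 hours at 37 C, followed by a 30-minute CellTiter-Fluor incubation and fluorescence reading.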

[8] = qHTS assay to identify small molecule antagonists of the estrogen related receptor signaling pathway with the pleiotropic PPARgamma coactivator (PGC) from Tox21 10K library (AID 1224841; call rule not given here; further: actives are mostly falling curves and most rising ones were filed inactive; nearly all actives have a fitted effect of over 50% in size)
In short: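 Compound exposure ran 18 hours at 37 C in PGC/ERR cells (2,000/well) that had first rested 6 hours in a 37 C/5% CO2 incubator. Luciferase activity was then detected with One-Glo after a 30-minute room-temperature step.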

[9] = qHTS assay to identify small molecule agonists of the estrogen related receptor signaling pathway with the pleiotropic PPARgamma coactivator (PGC) from Tox21 10K library (AID 1224842); further: nearly all actives have a fitted effect of over 15% in size
In short: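 Luminescence from One-Glo (30 min, room temperature) measured after PGC/ERR cells had 18 h at 37 C with pinned compound (23 nL in DMSO). Cells had been seeded at 2,000 per well and pre-incubated 6 h.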

[10] = target: Thyrotropin receptor (Homo sapiens) (UniProt P16473); test: qHTS assay to identify small molecule agonists of the thyroid stimulating hormone receptor (TSHR) signaling pathway (AID 1224843; calls by dose curve; further: nearly all actives have a fitted effect of over 45% in size)
In short: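 HEK293 cells stably bearing the thyrotropin receptor were plated at 800 cells/well and challenged with compound (30 min, RT). Accumulated cAMP was quantified via cAMP-d2 competing for cryptate-tagged antibody.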

[11] = qHTS assay to identify small molecule agonists of the hypoxia (HIF-1) signaling pathway - cell viability counter screen (AID 1224844; calls by dose curve; further: nearly all actives have a fitted effect of over 50% in size; further: potency means the concentration at half of the fitted maximal effect)
In short: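 Luminescent ATP content (CellTiter-Glo, 30 min, room temperature) served as the viability measure in HRE-bla ME-180 cells exposed to compounds for 17 hrs in low-serum medium (0.5% dialyzed FBS).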

[12] = target: Nuclear receptor subfamily 1 group I member 3 (Homo sapiens) (UniProt Q14994); test: qHTS assay to identify small molecule antagonists of the constitutive androstane receptor (CAR) signaling pathway (AID 1224838); further: nearly all actives have a fitted effect of over 40% in size
In short: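 Quantitative HTS in double-stable HepG2-CYP2B6-hCAR cells. After 4 h plating, cells get compound (15 concentrations) and CITCO at 50 nM final, incubate 24 h at 37 C, then ONE-Glo luminescence is read.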

[13] = target: Nuclear receptor subfamily 1 group I member 3 (Homo sapiens) (UniProt Q14994); test: qHTS assay to identify small molecule agonists of the constitutive androstane receptor (CAR) signaling pathway (AID 1224839);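 further: HepG2 cells stably carrying human CAR and a CYP2B6 luciferase reporter; nearly all actives have a fitted effect of over 15% in size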
In short: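 HepG2 cells stably expressing hCAR and a CYP2B6-2.2kb luciferase reporter were treated with compounds at 15 concentrations plus 0.75 uM PK11195 (final) for 24 h at 37 C; luminescence was read after ONE-Glo addition.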

[14] = qHTS assay to identify small molecule antagonists of the retinoic acid receptor (RAR) signaling pathway (AID 1159552; further: potency means the concentration at half of the fitted maximal effect; nearly all actives have a fitted effect of over 50% in size)
In short: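 RARE-luc C3RL4 cells; cpds + 1 uM (final) retinol, 6 hr, 37 C/5% CO2; luciferase reagent, 30 min RT, luminescence readout. Inhibitors of retinol-driven signal scored.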

[15] = qHTS assay to identify small molecule agonists of the retinoic acid receptor (RAR) signaling pathway (AID 1159553); details: C3RL4 RARE luciferase reporter, agonist, 6 h; activation: at 73.3 µM (top of the series) unless noted
In short: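 Cell line C3RL4, RARE luciferase reporter. Treatment: compounds in DMSO, 6 hr, 37 C, 5% CO2, after overnight plating. Detection: luminescence, 30 min RT after reagent.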

Measured: Potency

Sequence of Thyrotropin receptor (Homo sapiens) (P16473 whole entry, looked up): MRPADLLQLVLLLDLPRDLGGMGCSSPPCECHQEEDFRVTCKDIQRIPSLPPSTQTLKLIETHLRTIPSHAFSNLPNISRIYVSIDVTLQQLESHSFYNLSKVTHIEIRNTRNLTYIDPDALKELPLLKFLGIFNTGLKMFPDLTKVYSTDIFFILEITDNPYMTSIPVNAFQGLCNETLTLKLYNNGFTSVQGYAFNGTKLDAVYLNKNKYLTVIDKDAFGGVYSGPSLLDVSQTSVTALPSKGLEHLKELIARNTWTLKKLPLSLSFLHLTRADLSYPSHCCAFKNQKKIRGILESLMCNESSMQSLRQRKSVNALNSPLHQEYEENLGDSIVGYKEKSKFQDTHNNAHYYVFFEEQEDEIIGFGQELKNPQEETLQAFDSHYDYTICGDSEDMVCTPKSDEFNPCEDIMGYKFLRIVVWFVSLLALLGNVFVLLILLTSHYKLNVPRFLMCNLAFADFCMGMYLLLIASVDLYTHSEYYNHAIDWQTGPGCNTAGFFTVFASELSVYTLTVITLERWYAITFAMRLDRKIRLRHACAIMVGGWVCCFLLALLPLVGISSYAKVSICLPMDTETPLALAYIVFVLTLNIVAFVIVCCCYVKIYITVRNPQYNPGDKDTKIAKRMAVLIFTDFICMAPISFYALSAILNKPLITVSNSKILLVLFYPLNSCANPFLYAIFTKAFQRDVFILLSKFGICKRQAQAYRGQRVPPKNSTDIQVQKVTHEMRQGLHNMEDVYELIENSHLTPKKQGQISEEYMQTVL
Sequence of Luciferin 4-monooxygenase (Photinus pyralis) (P08659 whole entry, looked up): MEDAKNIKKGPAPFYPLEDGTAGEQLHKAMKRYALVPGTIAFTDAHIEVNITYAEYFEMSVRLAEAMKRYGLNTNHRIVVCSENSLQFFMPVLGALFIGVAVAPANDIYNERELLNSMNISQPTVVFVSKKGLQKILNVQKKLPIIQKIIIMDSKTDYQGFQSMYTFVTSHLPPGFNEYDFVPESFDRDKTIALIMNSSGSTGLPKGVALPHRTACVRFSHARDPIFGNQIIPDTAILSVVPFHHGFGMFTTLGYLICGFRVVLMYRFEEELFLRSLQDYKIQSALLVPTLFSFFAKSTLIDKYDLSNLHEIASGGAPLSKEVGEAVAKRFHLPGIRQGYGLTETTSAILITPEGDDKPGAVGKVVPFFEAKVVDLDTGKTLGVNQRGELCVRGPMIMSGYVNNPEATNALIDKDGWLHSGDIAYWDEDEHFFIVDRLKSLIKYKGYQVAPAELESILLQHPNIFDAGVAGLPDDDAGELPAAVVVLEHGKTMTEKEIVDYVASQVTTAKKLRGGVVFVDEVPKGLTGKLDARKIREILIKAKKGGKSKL
Sequence of Nuclear receptor subfamily 1 group I member 3 (Homo sapiens) (Q14994 whole entry, looked up): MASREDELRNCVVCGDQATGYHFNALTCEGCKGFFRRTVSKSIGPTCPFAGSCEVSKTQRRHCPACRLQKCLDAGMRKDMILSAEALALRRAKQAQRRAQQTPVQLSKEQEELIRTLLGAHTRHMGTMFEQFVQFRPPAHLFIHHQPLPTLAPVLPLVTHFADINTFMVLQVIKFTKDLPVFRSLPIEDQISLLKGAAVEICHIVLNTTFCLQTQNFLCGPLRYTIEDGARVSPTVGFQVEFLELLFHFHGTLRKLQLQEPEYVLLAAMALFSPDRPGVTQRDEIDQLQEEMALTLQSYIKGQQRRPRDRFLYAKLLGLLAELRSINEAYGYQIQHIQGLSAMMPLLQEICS

Cc1cccc(C)c1NC(=O)c1ccc(N)cc1
inactive: [1] | [2] | [3] | [4] | [5] | [6] | [7] | [8] | [9] | [10] | [11]

CC(=O)CC(=O)Nc1ccc(S(=O)(=O)O)cc1
inactive: [1] | [2] | [3] | [5] | [6] | [7] | [10]

CCCCCCCCCCOC(=O)c1ccccc1C(=O)OCCCCCCCC
inactive: [1] | [2] | [4] | [5] | [6] | [12] | [13] | [7] | [10] | [11]

CCCC(=O)OCOC(=O)C1=C(C)NC(C)=C(C(=O)OC)C1c1cccc(Cl)c1Cl (stereo not drawn)
inactive: [1] | [2] | [3] | [4] | [5] | [6] | [7] | [10] | [11]

CCN(CC)C(=O)c1cc(S(=O)(=O)Cc2ccccc2)c(N2CCC(c3ccccc3)CC2)cc1N(CC)CCN(C)C
inactive: [15] | [4] | [13] | [9]
active: [1] 15.3 µM | [14] 21.4 µM | [3] 19.1 µM | [5] 21.4 µM | [6] 24.1 µM | [7] 21.4 µM | [11] 10.8 µM

CCCCCCCC/C=C\CCCCCCCCN
inactive: [1] | [3] | [4] | [5] | [6] | [13] | [8] | [9] | [10] | [11]

C=CC(C)(CCC=C(C)C)OC=O (stereo not drawn)
inactive: [1] | [2] | [3] | [5] | [6] | [12] | [13] | [8] | [9] | [10] | [11]

CC(C)OC(=O)C(O)(CC(=O)O)CC(=O)O
inactive: [1] | [2] | [3] | [4] | [5] | [6] | [12] | [7] | [8] | [9] | [10] | [11]

Nc1ccc(NCCO)c([N+](=O)[O-])c1
active: [3] 48.6 µM | [4] 35.6 µM
inactive: [1] | [15] | [12] | [13] | [8] | [9] | [11]

O=[N+]([O-])c1cccc(C(F)(F)F)c1
inactive: [1] | [2] | [3] | [4] | [5] | [6] | [7] | [10]

Reference: PubChem BioAssay (Tox21)
